# Reference: article PMC7862700, “An all-to-all approach to the identification of sequence-specific readers for epigenetic DNA modifications on cytosine”
# What was measured:
# Assay in all cases: DAPPL (digital affinity profiling via proximity ligation, sequencing); 10 mM Tris-HCl pH 7.5, 50 mM NaCl, 1 mM DTT, 4% glycerol, room temperature, 30 min; GST-TFs on glutathione beads, 16-mer random dsDNA library, 0.1% formaldehyde crosslink after washing; high values mean tight binding
# FEV = molecular target: T1, FEV (Homo sapiens, UniProt Q99581 1-238); conditions: protein: recombinant; tags: N-terminal GST; dsDNA, one strand shown
# T1 sequence: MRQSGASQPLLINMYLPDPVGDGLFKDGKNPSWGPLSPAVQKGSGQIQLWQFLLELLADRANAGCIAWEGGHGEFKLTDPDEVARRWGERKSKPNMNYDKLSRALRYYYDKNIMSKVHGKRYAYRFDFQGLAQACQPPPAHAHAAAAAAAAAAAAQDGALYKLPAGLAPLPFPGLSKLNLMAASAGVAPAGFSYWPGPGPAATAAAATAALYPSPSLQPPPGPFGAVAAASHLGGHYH
# Procedure, shortened: (§1)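 Human transcription factors fused to GST were expressed in yeast, captured on glutathione beads, given DNA barcodes and pooled with a GST-only negative control. Pools were incubated with 200 nmole of a 16-mer random double-stranded DNA library in Tris/NaCl/DTT/glycerol buffer at room temperature for 30 min. They were then washed, crosslinked with 0.1% formaldehyde, proximity-ligated (BsaI/T4 ligase, 1 h, 37 °C), PCR-amplified and sequenced on an Illumina NextSeq500. Binding signal is each 6-mer's read frequency for a factor divided by its frequency for the GST control.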
# ETV5 = ETV5 (Homo sapiens, UniProt P41161 1-510); conditions: protein: recombinant; tags: N-terminal GST; dsDNA, one strand shown
# Sequence of ETV5 (P41161 whole entry): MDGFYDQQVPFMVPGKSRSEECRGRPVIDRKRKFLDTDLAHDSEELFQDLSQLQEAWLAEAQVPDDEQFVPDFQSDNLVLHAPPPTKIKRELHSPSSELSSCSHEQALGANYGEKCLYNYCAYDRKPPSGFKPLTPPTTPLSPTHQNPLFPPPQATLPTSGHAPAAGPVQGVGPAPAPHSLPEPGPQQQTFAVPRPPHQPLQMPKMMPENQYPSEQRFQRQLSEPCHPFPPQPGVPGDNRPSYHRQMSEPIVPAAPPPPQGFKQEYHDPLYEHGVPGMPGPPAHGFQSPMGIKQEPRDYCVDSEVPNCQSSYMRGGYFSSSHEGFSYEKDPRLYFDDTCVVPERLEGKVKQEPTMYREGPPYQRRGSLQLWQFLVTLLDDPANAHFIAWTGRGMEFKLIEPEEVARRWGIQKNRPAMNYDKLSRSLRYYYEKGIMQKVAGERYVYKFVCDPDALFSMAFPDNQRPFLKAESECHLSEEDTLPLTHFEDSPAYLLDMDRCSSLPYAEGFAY
# Procedure, shortened: as §1
# HSF1 = HSF1 (Homo sapiens, UniProt Q00613 1-529); conditions: protein: recombinant; tags: N-terminal GST; chain copies: 3; dsDNA, one strand shown
# Sequence of HSF1 (Q00613 whole entry): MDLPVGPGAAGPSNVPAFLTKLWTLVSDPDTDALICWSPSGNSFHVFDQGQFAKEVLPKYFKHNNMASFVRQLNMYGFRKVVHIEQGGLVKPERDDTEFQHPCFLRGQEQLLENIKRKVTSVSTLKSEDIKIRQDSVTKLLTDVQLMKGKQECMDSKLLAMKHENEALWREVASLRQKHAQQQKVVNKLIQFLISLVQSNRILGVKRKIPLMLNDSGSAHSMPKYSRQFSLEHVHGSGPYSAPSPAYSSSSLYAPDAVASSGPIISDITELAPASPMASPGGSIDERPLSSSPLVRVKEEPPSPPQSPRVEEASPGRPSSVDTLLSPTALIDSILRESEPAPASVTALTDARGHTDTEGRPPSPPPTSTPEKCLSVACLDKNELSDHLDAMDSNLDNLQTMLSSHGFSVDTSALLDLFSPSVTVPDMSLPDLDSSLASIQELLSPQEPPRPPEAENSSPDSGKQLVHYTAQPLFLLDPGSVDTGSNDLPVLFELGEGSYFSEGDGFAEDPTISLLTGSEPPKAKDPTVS
# Procedure, shortened: as §1
# SPIC = molecular target: T2, SPIC (Homo sapiens, UniProt Q8N5J4 1-248); conditions: protein: recombinant; tags: N-terminal GST; dsDNA, one strand shown
# T2 sequence: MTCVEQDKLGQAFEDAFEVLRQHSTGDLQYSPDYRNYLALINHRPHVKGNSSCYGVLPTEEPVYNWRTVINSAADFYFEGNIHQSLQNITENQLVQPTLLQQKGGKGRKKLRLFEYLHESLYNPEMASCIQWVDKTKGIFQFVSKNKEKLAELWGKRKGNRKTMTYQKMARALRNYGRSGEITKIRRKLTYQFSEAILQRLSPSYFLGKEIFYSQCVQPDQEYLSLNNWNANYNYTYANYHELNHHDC
# Procedure, shortened: as §1
# ELF4 = ELF4 (Homo sapiens, UniProt Q99607 1-663); conditions: protein: recombinant; tags: N-terminal GST; dsDNA, one strand shown
# Sequence of ELF4 (Q99607 whole entry): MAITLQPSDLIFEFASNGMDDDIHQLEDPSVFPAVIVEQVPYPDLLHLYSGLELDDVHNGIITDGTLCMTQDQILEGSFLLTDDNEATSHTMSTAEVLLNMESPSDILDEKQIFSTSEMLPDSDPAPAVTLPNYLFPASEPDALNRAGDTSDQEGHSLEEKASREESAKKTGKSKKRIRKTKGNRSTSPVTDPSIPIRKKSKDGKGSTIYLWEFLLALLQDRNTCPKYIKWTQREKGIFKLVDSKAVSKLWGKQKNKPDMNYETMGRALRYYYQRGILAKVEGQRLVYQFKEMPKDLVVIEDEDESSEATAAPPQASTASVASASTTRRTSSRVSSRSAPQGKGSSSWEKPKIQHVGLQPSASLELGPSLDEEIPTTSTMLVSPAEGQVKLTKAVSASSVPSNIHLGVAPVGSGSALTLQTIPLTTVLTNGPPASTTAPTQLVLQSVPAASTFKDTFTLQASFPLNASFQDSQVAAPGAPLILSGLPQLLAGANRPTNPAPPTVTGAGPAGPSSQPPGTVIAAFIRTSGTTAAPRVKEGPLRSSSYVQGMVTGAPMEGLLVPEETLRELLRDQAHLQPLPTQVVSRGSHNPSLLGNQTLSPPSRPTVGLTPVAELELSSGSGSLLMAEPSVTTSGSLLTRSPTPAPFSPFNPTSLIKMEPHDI
# Procedure, shortened: as §1
# ELK4 = molecular target: T3, ELK4 (Homo sapiens, UniProt P28324-2 1-405); conditions: protein: recombinant; tags: N-terminal GST; dsDNA, one strand shown
# T3 sequence: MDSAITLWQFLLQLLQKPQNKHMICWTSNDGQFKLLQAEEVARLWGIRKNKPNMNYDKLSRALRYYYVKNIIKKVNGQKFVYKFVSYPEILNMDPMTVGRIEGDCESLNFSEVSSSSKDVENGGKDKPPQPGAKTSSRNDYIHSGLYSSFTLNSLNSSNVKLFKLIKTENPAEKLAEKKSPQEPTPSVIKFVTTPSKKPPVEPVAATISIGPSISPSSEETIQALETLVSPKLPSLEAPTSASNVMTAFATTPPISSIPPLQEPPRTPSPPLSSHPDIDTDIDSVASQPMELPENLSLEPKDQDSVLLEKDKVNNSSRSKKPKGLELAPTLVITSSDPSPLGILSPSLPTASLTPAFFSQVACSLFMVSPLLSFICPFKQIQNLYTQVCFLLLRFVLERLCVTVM
# Procedure, shortened: as §1
# ETV2 = molecular target: T4, ETV2 (Homo sapiens, UniProt O00321 1-342); conditions: protein: recombinant; tags: N-terminal GST; dsDNA, one strand shown
# T4 sequence: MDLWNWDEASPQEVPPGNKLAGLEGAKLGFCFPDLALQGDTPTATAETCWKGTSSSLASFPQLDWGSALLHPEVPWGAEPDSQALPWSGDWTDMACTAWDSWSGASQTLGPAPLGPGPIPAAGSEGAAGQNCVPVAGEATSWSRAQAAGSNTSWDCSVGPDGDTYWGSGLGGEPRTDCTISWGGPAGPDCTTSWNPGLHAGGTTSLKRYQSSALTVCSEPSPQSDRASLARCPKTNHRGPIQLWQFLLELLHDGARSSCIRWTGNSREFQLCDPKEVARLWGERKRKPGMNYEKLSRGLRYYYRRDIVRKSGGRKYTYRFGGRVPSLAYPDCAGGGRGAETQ
# Procedure, shortened: as §1
# ELF3 = molecular target: T5, ELF3 (Homo sapiens, UniProt P78545 1-371); conditions: protein: recombinant; tags: N-terminal GST; dsDNA, one strand shown
# T5 sequence: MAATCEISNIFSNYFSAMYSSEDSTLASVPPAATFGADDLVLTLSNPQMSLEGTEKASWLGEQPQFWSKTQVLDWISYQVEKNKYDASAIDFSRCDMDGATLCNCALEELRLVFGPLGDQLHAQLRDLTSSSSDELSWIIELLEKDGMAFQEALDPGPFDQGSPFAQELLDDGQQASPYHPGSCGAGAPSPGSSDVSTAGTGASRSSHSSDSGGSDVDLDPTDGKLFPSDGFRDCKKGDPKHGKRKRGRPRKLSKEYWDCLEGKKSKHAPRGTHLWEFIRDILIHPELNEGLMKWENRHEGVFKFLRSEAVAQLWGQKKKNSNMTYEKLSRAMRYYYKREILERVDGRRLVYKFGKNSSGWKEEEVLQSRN
# Procedure, shortened: as §1
# CRX = CRX (Homo sapiens, UniProt O43186 1-299); conditions: protein: recombinant; tags: N-terminal GST; dsDNA, one strand shown
# Sequence of CRX (O43186 whole entry): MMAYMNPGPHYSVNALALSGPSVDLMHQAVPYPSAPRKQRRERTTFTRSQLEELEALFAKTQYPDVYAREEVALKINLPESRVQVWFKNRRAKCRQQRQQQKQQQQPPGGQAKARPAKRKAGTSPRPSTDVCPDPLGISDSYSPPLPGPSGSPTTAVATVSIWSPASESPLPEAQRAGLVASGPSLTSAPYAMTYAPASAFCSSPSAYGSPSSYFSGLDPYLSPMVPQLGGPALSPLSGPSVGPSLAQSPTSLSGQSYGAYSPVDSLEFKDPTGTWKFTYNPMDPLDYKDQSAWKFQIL
# Procedure, shortened: as §1
# ETV1 = ETV1 (Homo sapiens, UniProt P50549 1-477); conditions: protein: recombinant; tags: N-terminal GST; dsDNA, one strand shown
# Sequence of ETV1 (P50549 whole entry): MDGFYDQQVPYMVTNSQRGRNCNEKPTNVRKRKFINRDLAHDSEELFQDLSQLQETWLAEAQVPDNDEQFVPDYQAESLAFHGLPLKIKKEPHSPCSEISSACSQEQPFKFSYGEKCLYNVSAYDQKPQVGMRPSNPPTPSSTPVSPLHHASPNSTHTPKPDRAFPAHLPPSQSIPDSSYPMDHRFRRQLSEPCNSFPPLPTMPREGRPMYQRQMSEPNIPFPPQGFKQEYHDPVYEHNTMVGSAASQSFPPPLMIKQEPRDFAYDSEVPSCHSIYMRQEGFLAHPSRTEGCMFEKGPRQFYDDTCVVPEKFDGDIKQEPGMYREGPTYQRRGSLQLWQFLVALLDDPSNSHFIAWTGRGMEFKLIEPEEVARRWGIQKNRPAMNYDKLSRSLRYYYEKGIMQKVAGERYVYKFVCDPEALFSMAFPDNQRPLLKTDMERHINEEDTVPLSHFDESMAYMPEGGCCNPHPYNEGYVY
# Procedure, shortened: as §1
# ERF = molecular target: T6, ERF (Homo sapiens, UniProt P50548 1-548); conditions: protein: recombinant; tags: N-terminal GST; dsDNA, one strand shown
# T6 sequence: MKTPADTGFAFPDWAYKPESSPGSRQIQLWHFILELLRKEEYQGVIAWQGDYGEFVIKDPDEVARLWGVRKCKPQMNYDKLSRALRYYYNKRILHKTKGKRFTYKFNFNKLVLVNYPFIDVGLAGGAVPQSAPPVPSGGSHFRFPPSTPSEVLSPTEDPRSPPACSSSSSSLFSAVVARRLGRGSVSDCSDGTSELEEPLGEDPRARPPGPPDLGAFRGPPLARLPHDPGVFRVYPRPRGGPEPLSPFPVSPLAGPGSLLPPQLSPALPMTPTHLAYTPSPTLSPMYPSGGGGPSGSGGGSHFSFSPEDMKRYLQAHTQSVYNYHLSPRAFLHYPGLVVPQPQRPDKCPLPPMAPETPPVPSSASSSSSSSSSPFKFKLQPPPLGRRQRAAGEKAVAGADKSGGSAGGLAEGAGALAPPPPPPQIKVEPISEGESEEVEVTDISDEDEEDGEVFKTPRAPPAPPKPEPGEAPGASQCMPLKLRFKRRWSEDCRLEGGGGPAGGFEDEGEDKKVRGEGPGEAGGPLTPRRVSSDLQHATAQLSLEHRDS
# Procedure, shortened: as §1
# ETV3L = molecular target: T7, ETV3L (Homo sapiens, UniProt Q6ZN32 1-361); conditions: protein: recombinant; tags: N-terminal GST; dsDNA, one strand shown
# T7 sequence: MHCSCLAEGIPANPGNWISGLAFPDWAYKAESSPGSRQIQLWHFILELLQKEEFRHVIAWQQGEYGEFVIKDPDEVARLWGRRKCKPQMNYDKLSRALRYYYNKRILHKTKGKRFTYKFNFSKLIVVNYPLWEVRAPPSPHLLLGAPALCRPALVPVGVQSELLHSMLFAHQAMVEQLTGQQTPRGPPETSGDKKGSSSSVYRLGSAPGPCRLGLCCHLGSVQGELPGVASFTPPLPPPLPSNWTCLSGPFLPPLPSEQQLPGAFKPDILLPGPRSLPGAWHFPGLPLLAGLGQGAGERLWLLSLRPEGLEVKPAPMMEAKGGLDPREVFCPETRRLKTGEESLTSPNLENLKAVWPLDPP
# Procedure, shortened: as §1
# ETS2 = molecular target: T8, ETS2 (Homo sapiens, UniProt P15036 1-469); conditions: protein: recombinant; tags: N-terminal GST; dsDNA, one strand shown
# T8 sequence: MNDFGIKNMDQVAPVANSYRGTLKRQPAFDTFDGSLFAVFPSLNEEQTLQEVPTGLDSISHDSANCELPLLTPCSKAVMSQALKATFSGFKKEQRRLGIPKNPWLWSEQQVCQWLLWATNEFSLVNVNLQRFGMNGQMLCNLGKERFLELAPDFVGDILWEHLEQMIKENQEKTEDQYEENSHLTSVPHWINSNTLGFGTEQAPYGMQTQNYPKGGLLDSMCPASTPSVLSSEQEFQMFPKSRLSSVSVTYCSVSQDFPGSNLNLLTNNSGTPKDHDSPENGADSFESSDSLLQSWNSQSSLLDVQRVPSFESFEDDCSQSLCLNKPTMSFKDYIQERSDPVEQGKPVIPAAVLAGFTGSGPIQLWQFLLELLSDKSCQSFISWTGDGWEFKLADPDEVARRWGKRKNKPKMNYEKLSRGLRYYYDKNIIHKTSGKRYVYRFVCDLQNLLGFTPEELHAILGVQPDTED
# Procedure, shortened: as §1
# SPDEF = molecular target: T9, SPDEF (Homo sapiens, UniProt O95238 1-335); conditions: protein: recombinant; tags: N-terminal GST; dsDNA, one strand shown
# T9 sequence: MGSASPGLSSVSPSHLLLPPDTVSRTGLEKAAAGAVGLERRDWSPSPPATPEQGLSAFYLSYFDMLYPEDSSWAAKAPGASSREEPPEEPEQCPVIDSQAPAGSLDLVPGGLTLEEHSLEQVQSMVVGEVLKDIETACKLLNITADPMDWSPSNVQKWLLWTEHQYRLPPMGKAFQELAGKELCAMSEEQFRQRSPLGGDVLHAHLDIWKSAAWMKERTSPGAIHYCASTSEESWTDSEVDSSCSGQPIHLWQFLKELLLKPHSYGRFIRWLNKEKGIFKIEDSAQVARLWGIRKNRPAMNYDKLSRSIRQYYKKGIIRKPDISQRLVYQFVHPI
# Procedure, shortened: as §1
# ETV7 = molecular target: T10, ETV7 (Homo sapiens, UniProt Q9Y603 1-341); conditions: protein: recombinant; tags: N-terminal GST; dsDNA, one strand shown
# T10 sequence: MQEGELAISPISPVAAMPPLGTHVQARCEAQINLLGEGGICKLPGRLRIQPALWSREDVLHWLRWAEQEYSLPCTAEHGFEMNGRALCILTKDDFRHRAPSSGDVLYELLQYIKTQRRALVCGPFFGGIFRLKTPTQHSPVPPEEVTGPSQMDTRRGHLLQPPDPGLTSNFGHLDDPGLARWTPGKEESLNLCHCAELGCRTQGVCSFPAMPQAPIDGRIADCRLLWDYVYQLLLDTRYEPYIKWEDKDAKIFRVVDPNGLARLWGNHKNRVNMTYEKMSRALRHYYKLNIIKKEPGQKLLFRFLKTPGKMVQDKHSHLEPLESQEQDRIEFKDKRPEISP
# Procedure, shortened: as §1
# ELF5 = molecular target: T11, ELF5 (Homo sapiens, UniProt Q9UKW6-2 1-255); conditions: protein: recombinant; tags: N-terminal GST; dsDNA, one strand shown
# T11 sequence: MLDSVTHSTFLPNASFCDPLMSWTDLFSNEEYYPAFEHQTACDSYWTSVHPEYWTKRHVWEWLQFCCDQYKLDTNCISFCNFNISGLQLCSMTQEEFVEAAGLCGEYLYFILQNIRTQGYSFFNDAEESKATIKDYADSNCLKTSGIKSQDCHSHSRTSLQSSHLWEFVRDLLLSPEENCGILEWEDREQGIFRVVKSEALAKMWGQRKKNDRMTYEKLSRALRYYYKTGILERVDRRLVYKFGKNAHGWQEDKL
# Procedure, shortened: as §1
# ETV3 = molecular target: T12, ETV3 (Homo sapiens, UniProt P41162-2 1-143); conditions: protein: recombinant; tags: N-terminal GST; dsDNA, one strand shown
# T12 sequence: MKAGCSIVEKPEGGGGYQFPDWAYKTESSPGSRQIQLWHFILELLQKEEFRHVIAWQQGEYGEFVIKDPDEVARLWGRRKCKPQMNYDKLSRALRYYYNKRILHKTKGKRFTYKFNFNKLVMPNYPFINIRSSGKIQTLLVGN
# Procedure, shortened: as §1
sequence,measurement,setting,value
GCTGAT,binding signal,FEV,"1.07 fold enrichment (6-mer frequency, TF over GST control)"
same,binding signal,ETV5,"1.11 fold enrichment (6-mer frequency, TF over GST control)"
same,binding signal,HSF1,"1.16 fold enrichment (6-mer frequency, TF over GST control)"
same,binding signal,SPIC,"1.19 fold enrichment (6-mer frequency, TF over GST control)"
same,binding signal,ELF4,"1.19 fold enrichment (6-mer frequency, TF over GST control)"
same,binding signal,ELK4,"1.25 fold enrichment (6-mer frequency, TF over GST control)"
same,binding signal,ETV2,"1.08 fold enrichment (6-mer frequency, TF over GST control)"
same,binding signal,ELF3,"1.16 fold enrichment (6-mer frequency, TF over GST control)"
same,binding signal,CRX,"1.39 fold enrichment (6-mer frequency, TF over GST control)"
same,binding signal,ETV1,"1.2 fold enrichment (6-mer frequency, TF over GST control)"
same,binding signal,ERF,"1.07 fold enrichment (6-mer frequency, TF over GST control)"
same,binding signal,ETV3L,"1.18 fold enrichment (6-mer frequency, TF over GST control)"
same,binding signal,ETS2,"1.12 fold enrichment (6-mer frequency, TF over GST control)"
same,binding signal,SPDEF,"1.07 fold enrichment (6-mer frequency, TF over GST control)"
same,binding signal,ETV7,"1.27 fold enrichment (6-mer frequency, TF over GST control)"
same,binding signal,ELF5,"1.03 fold enrichment (6-mer frequency, TF over GST control)"
same,binding signal,ETV3,"1.2 fold enrichment (6-mer frequency, TF over GST control)"
